# Compound activity from PubChem.
# MCF10A rereplic: inducers of DNA re-replication in MCF 10A breast cells; hit rate 2.9% among 350,000; Potency, µM (titrated, usually from 46.1 µM), actives largely listed as activators; MCF 10A DNA re-replication, Hoechst nuclear intensity, 48 h; further: nearly all actives have a fitted effect of over 50% in size
# HT1080 IDH1KD tx: toxicity to HT-1080 IDH1 knockdown cells (counter line); HT-1080 IDH1 knockdown viability, ATP luminescence, 48 h; AID 686971; hit rate 2% among 360,000; Potency, µM (series often up to 46.1 µM), most hits filed as cytotoxic
#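 Viability of IDH1-knockdown HT-1080 fibrosarcoma cells was assessed by CellTiter-Glo after 48 h at 37 °C with titrated compound; concentration-effect curves were classified by fit quality and response size.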
# KB-V1 MDR tox: KB-V1 MDR subline cytotoxicity; Potency, µM (top dose mostly 46.1 µM), hits mostly cytotoxic; KB-V1 MDR cells viability, CellTiter-Glo, 72 h; AID 1347076; hit rate 3.4% among 400,000; further: nearly all actives have a fitted effect of over 60% in size
#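 Cytotoxicity toward P-gp-expressing KB-V1 cells was determined as loss of CellTiter-Glo luminescence after 72 h at 37 degrees C. Compounds were tested in quantitative HTS format across a concentration range, with curves fitted to normalized data.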
# KB-3-1 cytotox: KB-3-1 parental cell cytotoxicity | KB-3-1 viability, CellTiter-Glo ATP luminescence, 72 h | Potency, µM (top dose mostly 46.1 µM), actives largely listed as cytotoxic | hit rate 1.4% among 400,000; further: nearly all actives have a fitted effect of over 60% in size
#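 Cells are dispensed, compounds pinned in, plates held at 37 °C for 72 h, then CellTiter-Glo is added and luminescence read after 10 minutes. Cell line: parental KB-3-1 in phenol-red-free DMEM, 10% FBS.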
# SW480 rerep: inducers of DNA re-replication in SW480 colon cancer cells; SW480 DNA re-replication, Hoechst DNA content imaging, 48 h; Potency, µM (doses to about 46.1 µM), usual class: activators; hit rate 1.8% among 340,000; further: nearly all actives have a fitted effect of over 55% in size
#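 First, 250 cells per well were seeded. Next, compound or vehicle (23 nL) was pinned in, plates sat 48 hr at 37 C. Finally Hoechst was added for 40 min before fluorescence scanning.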
# HT1080NT lethal: kills 2HG-producing HT-1080-NT fibrosarcoma cells | HT-1080-NT fibrosarcoma viability, CellTiter-Glo ATP luminescence, 48 h | Potency, µM (titrated, usually from 46.1 µM), usual class: cytotoxic | hit rate 1.6% among 360,000 | AID 686970;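 further: NT is the 2HG producing partner of a matched IDH1 knockdown line; nearly all actives have a fitted effect of over 55% in size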
#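 Toxicity toward the 2HG-producing NT line was scored as %Activity, normalised to DMSO and no-cell wells, from CellTiter-Glo luminescence after 48 hours' treatment.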
# Numbers stand for hits; . = inactive; ? = inconclusive; / = not tested or not shown; [ ] = remark or other dose. The list is not random: actives were taken first. Their share in the collection is about 7.9%. The call rests on the fitted dose curve; in most records, active means well fitted curve in the direction sought with a large enough effect; inconclusive means small, poorly fitted or top-dose-only effect, or another doubt; inactive means no such curve, though single readings can be large; an effect the other way counts as inactive or inconclusive.
SMILES,MCF10A rereplic,HT1080 IDH1KD tx,KB-V1 MDR tox,KB-3-1 cytotox,SW480 rerep,HT1080NT lethal
Clc1cccc(CNc2ccn3nc(-c4cccc(OCc5ccccc5)c4)cc3n2)c1,/,9.2µM,.,?,/,?
Cc1ccccc1C(=O)NCCN1CCOCC1,0.581µM,.,?,.,.,.
Cc1cc(S(=O)(=O)Nc2ccc3ccccc3c2)c(C)s1,6.5µM,14µM,3.3µM,?,?,13µM
Cc1ccc(S(=O)(=O)c2nc(S(=O)(=O)c3ccccc3)sc2N2CCN(CCO)CC2)cc1,.,.,?,21µM,.,?
O=C(c1cnn2c1NC(=C1CC1)C=C2C(F)F)N1CCc2ccccc21,/,/,.,?,/,/
Cc1ccnc(NC(=O)c2ccc3c(c2)OCO3)c1,.,?,18µM,16µM,.,?
O=C(Cc1ccc(Cl)cc1)Nc1cccc(S(=O)(=O)N2CCCCC2)c1,?,.,.,?,.,.
COc1ccccc1NC(=S)N/N=C/c1ccc(O)cc1,.,.,21µM,?,.,.
COc1cc2ccccc2cc1C(=O)OCC(=O)N1CCOCC1,.,.,.,.,.,.
Cc1cccc(Cn2c(COc3ccc(Cl)cc3)nc3ccccc32)c1,/,/,.,.,/,/
O=C(Nc1ccccc1F)c1ccc(COc2ccc(Cl)cc2Cl)o1,.,.,.,.,.,.
N#CC1=C(N)Oc2cc(N)ccc2C1c1cc(Br)cs1 (stereo not given),?,2.9µM,?,8.2µM,16µM,2.1µM
COc1cccc(-n2nnnc2SCC(=O)NCCc2ccccc2)c1,.,.,.,.,.,.
COc1cc2nc(CC(C)C)n(NC(=O)c3ccccc3)c(=O)c2cc1OC,.,.,7.3µM,.,.,.
Cc1cc(S(=O)(=O)NCc2ccccc2)ccc1OCC(=O)Nc1cccc([N+](=O)[O-])c1,?,?,13µM,.,.,.
CC(NC(=O)c1cccnc1)C(=O)O (stereo not given),.,.,.,.,1µM,.
O=S1(=O)N=C(OCc2ccccc2)c2ccccc21,/,/,.,.,/,/
O=C1OCC2=C1C(c1ccc3c(c1)OCO3)c1cc3c(cc1O2)OCO3 (stereo not given),8.2µM,6.5µM,1.5µM,3.3µM,4.6µM,3.3µM
O=C(Nc1ccc(Cl)cc1Cl)c1ccc(-c2ccccc2)cc1,.,.,.,.,.,?
CN(Cc1ccccc1)Cc1nc2c(c(=O)n(C)c(=O)n2C)n1Cc1ccccc1Cl,.,.,9.2µM,.,.,.
c1ccc(OC2CCCCC2N2CCOCC2)cc1 (stereo not given),/,.,.,.,/,.
Cc1sc(NC(=O)c2cc(-c3ccccc3)nc3ccccc23)c(C(N)=O)c1C,.,.,?,?,.,.
Cc1ccc2c(c1)c1c(c(=O)n(Cc3ccccc3)c(=O)n1Cc1cccc(C(F)(F)F)c1)n2C,/,/,.,.,/,/
C[C@H](O)[C@@H]1C(=O)N2CCc3c([nH]c4ccccc34)[C@@H]2C[C@@H]1N(C)C(=O)Nc1cc(Cl)cc(Cl)c1,/,?,.,?,/,16.4µM
CCOC(=O)c1cc(NC(=O)c2ccccc2)c(=O)n2c1oc1ccc(Cl)cc12,/,/,.,.,/,/
SMILES,MCF10A rereplic,HT1080 IDH1KD tx,KB-V1 MDR tox,KB-3-1 cytotox,SW480 rerep,HT1080NT lethal
COc1ccc(NC(=O)c2[nH]c(C)c(C(C)=O)c2C)cc1Cl,?,.,.,.,?,.
CCOC(=O)c1c(/N=C/N(C)C)sc(/C=N/Nc2ccccc2)c1-c1ccc(Cl)cc1,21µM,.,.,.,?,.
N#CC(=C1C=CC(=NO)C(Cl)=C1)c1ccccc1,/,5.8µM,?,6.51µM,/,7.31µM
CCOC(=O)c1ccc(NC2SC(=O)N(Cc3cccc(C(=O)O)c3)C2=O)cc1 (stereo not given),/,/,.,.,/,/
CCOC(=O)C1=C(C)NC(C)=C(C(=O)OCC)C1c1ccc(OC)c(OC)c1,/,.,.,.,/,.
CNc1c(Br)cc(C(O)C2=CCc3ccccc32)cc1Br (stereo not given),/,/,.,.,/,/
CCOc1ccccc1C(=O)NC1CCN(CC(=O)Nc2cc(OC)ccc2OC)CC1,.,.,.,.,.,.
CCOc1ccccc1N(C)C(=O)c1cc2c(=O)n(CC)c3ccccc3c2s1,3.7µM,.,.,?,18µM,.
COc1ccccc1C(=O)Nc1ccccc1SC(=O)c1ccccc1OC,20.6µM,?,.,?,?,18.4µM
C=CCn1c(COc2ccccc2F)nnc1SCC(=O)c1c[nH]c2ccccc12,.,.,13µM,?,.,.
C=CCOc1ccc(C2NC(=S)NC(C)=C2C(=O)c2ccccc2)cc1OC (stereo not given),.,.,.,.,.,.
CN(Cc1ccccc1N1CCCC1)C(=O)c1cc2ccccc2o1,?,.,.,.,.,.
O=[N+]([O-])c1cc2c(c([N+](=O)[O-])c1)Nc1ccccc1O2,/,.,13µM,23.1µM,/,?
CCNC(=S)NNC(=O)c1cc(-c2cccc(C)c2)nc2ccccc12,.,6.3µM,?,?,.,?
CCCCC1C(=O)N(c2ccccc2)N(c2ccccc2)C1=O,.,.,.,.,.,.
CN1CCCN(C(c2ccccc2)c2ccc(Cl)cc2)CC1 (stereo not given),?,18µM,.,.,?,18µM
O=C1OCCN1C(=O)[C@H]1[C@H](c2ccc(Cl)cc2)C(c2ccccc2)=NN1c1ccc(Br)cc1,?,.,.,.,23µM,.
O=c1ccsn1Cc1ccccc1,?,23.1µM,.,.,18.4µM,?
COC(=O)c1ccc(C2NC(=S)N(c3ccccc3)C(C)=C2C(=O)Nc2ccccc2OC)cc1 (stereo not given),.,.,.,.,.,.
O=C(c1cccc(S(=O)(=O)N2CCCCCC2)c1)N1CCN(c2ccccc2F)CC1,.,.,?,.,.,.
O=C(Nc1cccc(C(=O)N2CCCCC2)c1)c1nsc2ccccc12,/,/,.,.,/,/
COC(=O)[C@H](Cc1c[nH]c2ccccc12)NCc1cccc(B(O)O)c1,.,.,.,.,4.61µM,.
O=C1CC(c2ccccc2)c2c(n3ncnc3[nH]c2=O)N1 (stereo not given),/,/,?,.,/,/
O=C(Nc1nnc([C@@H]2C[C@H](O)[C@@H](CO)O2)s1)c1cccc(Cl)c1,/,.,.,.,/,.
Cc1cccc(N(CC(=O)N2CCN(c3ccccc3F)CC2)S(C)(=O)=O)c1,.,.,.,.,.,.
COc1cc(OC)cc(C(=O)N2CCC(c3ccncc3)CC2)c1,/,/,.,.,/,/
